# Results as given in the supplement of paper PMC10849652.
# About 7,900 targets were measured; listed, in parts, are those with a hit and a random draw of the rest. About 0.6% of all pairs of compound and target were hits. A number with no mark means an inactive call.
# Experiments:
# Experiment in all cases: log2 fold change, soluble protein after heating vs DMSO (PISA); higher = thermal stabilisation; K562 cells, 10 uM, 30 min; active = over 0.2 and 3.5 SD of the protein, either way, in both replicates (recomputed)
# erlotinib = compound: C#Cc1cccc(Nc2ncnc3cc(OCCOC)c(OCCOC)cc23)c1 [erlotinib]
# Summary of the method: (§1)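 Thermal stability values are relative to control samples and come from duplicates. They are expressed as log2 fold changes. For measurement, K562 cells (2×10^6 cells/mL) received 10 μM compound for 30 min, and aliquots were heated for 3 min over 48°C-58°C, pooled, and extracted at 4°C in PBS with 0.5% NP-40. Soluble protein, the supernatant after 21,000xg for 90 min, was quantified by TMTpro 16plex LC-MS/MS with equalised channel sums.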
# [1] = compound: C/C(=N\NC(=O)C1=CC(=CC=C1)S(=O)(=O)N2CCOCC2)/C3=C(C=CC(=C3)Cl)O
# Summary of the method: as §1
# [2] = compound: C1=CC(=C(C=C1Cl)C2=NC3=NC=CN=C3C(=N2)NC4=CC=NC=C4)F
# Summary of the method: as §1
# [3] = compound: C1=CC(=CC=C1C2=NC3=C(N2)C=C(C=C3)C(=O)N)OC4=CC=C(C=C4)Cl
# Summary of the method: as §1
# [4] = compound: C1=CC2=C(C=CC(=C2)/C=C\3/C(=O)NC(=NCC4=CC=CS4)S3)N=C1
# Summary of the method: as §1
# [5] = compound: C1=CC2=NC=CN=C2C=C1/C=C/3\C(=O)NC(=O)S3
# Summary of the method: as §1
# [6] = compound: C1=CC=C(C=C1)C2=NC(=C(N2)C3=CC=NC=C3)C4=CC(=C(C=C4)Cl)O
# Summary of the method: as §1
# [7] = compound: C1=CC=C2C(=C1)C3=NNC4=CC=CC(=C43)C2=O
# Summary of the method: as §1
# [8] = compound: C1CCN(C1)C(=O)NC2=CC=CC(=C2)NC3=NC=C(C(=N3)NCCC4=CN=CN4)Br
# Summary of the method: as §1
# [9] = compound: C1CN(CCC1(CC2=CC=C(C=C2)Cl)N)C3=NC=NC4=C3C=CN4
# Summary of the method: as §1
# IRAK-1-4 Inhibitor I = compound: C1COCCN1CCN2C3=CC=CC=C3N=C2NC(=O)C4=CC(=CC=C4)[N+](=O)[O-] [IRAK-1-4 Inhibitor I]
# Summary of the method: as §1
# ibrutinib = compound: C=CC(=O)N1CCC[C@@H](n2nc(-c3ccc(Oc4ccccc4)cc3)c3c(N)ncnc32)C1 [ibrutinib]
# Summary of the method: as §1
# [10] = compound: CC(=O)c1cnc2ccc(-c3cc(Cl)c(O)c(Cl)c3)nc2c1N[C@H]1CC[C@H](CN(C)C)CC1
# Summary of the method: as §1
# ralimetinib = compound: CC(C)(C)Cn1c(N)nc2ccc(-c3[nH]c(C(C)(C)C)nc3-c3ccc(F)cc3)nc21 [ralimetinib]
# Summary of the method: as §1
# [11] = compound: CC(C)(O)CC(=O)NCCn1ccc2ncnc(Nc3ccc(Oc4cccc(C(F)(F)F)c4)c(Cl)c3)c21
# Summary of the method: as §1
# [12] = compound: CC(C)C1=C2N=C(C=C(N2N=C1)NCC3=CC=CC=C3)NCCCCCCN
# Summary of the method: as §1
# [13] = compound: CC(C)C[C@@H](C=O)NC(=O)[C@H](CC(C)C)NC(=O)[C@H](CC(C)C)NC(=O)OCc1ccccc1
# Summary of the method: as §1
# pinometostat = compound: CC(C)N(C[C@H]1O[C@@H](n2cnc3c(N)ncnc32)[C@H](O)[C@@H]1O)[C@H]1C[C@@H](CCc2nc3cc(C(C)(C)C)ccc3[nH]2)C1 [pinometostat]
# Summary of the method: as §1
# [14] = compound: CC1=C(C(CC(=O)N1)C2=CC=C(C=C2)C(F)(F)F)C(=O)NC3=C(C=C4C(=C3)C=NN4)F
# Summary of the method: as §1
# [15] = compound: CC1=C(C2=C(C=C1)C(=O)C3=CC=CC=C3N2CCCN)C
# Summary of the method: as §1
# Chain of UniProt Q15648 (Q15648 whole entry, looked up): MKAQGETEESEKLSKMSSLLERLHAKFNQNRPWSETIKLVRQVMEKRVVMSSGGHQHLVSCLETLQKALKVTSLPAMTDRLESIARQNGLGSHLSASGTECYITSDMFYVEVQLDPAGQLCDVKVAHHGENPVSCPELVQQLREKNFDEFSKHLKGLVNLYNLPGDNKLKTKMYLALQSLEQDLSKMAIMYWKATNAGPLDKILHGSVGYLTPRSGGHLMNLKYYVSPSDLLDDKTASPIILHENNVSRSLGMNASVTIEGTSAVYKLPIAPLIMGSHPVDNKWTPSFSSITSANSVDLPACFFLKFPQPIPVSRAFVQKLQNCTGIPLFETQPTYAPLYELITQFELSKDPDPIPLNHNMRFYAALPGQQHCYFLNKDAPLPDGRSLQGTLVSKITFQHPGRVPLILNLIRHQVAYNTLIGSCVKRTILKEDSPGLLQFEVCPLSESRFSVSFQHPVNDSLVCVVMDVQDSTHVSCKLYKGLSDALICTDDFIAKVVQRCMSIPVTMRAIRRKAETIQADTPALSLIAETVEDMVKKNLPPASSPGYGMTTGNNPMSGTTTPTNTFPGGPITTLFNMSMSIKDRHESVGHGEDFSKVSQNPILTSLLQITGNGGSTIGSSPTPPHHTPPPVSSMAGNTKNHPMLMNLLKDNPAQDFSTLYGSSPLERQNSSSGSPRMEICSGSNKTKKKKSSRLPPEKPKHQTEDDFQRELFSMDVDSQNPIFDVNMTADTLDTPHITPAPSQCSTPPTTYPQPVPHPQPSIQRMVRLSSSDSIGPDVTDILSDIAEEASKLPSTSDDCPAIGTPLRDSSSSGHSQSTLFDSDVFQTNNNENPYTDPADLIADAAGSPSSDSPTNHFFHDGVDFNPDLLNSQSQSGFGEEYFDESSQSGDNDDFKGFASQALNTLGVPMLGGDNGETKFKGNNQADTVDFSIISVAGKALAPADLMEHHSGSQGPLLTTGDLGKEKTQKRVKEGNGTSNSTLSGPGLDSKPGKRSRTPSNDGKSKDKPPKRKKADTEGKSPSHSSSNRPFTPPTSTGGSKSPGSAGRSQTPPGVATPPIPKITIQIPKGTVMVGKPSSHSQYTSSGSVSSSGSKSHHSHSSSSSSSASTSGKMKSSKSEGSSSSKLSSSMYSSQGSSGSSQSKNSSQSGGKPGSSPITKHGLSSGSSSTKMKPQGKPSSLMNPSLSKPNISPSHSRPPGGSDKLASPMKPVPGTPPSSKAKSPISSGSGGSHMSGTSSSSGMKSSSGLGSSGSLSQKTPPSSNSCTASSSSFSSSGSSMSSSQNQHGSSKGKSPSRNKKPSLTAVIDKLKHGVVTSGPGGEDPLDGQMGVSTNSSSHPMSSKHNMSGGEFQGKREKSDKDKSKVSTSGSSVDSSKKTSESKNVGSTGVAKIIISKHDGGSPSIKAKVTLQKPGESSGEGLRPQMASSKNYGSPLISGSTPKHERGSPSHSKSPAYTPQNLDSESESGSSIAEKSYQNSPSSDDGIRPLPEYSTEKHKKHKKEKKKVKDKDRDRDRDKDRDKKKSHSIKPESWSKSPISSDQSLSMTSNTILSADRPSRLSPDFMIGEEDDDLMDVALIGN
# Chain of UniProt Q99661 (Q99661 whole entry, looked up): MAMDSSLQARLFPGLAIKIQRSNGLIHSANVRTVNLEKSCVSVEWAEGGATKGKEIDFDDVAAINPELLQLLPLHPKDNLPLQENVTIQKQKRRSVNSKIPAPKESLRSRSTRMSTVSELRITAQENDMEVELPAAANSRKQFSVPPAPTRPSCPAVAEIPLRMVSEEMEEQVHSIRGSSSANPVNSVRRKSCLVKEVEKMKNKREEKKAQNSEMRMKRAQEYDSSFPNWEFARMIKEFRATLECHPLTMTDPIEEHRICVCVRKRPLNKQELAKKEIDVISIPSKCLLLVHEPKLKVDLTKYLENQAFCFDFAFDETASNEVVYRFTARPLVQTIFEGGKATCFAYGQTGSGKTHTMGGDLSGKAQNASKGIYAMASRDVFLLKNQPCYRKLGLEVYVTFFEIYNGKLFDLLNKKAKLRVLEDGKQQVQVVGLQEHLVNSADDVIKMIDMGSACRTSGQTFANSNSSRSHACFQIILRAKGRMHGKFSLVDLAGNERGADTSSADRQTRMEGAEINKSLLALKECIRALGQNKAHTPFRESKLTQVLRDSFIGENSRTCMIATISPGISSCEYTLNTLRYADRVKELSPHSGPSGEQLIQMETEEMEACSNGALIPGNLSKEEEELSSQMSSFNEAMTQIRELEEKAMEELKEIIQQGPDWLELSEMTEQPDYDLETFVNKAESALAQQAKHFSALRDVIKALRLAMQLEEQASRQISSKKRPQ
# Chain of UniProt Q9Y6R4 (Q9Y6R4 whole entry, looked up): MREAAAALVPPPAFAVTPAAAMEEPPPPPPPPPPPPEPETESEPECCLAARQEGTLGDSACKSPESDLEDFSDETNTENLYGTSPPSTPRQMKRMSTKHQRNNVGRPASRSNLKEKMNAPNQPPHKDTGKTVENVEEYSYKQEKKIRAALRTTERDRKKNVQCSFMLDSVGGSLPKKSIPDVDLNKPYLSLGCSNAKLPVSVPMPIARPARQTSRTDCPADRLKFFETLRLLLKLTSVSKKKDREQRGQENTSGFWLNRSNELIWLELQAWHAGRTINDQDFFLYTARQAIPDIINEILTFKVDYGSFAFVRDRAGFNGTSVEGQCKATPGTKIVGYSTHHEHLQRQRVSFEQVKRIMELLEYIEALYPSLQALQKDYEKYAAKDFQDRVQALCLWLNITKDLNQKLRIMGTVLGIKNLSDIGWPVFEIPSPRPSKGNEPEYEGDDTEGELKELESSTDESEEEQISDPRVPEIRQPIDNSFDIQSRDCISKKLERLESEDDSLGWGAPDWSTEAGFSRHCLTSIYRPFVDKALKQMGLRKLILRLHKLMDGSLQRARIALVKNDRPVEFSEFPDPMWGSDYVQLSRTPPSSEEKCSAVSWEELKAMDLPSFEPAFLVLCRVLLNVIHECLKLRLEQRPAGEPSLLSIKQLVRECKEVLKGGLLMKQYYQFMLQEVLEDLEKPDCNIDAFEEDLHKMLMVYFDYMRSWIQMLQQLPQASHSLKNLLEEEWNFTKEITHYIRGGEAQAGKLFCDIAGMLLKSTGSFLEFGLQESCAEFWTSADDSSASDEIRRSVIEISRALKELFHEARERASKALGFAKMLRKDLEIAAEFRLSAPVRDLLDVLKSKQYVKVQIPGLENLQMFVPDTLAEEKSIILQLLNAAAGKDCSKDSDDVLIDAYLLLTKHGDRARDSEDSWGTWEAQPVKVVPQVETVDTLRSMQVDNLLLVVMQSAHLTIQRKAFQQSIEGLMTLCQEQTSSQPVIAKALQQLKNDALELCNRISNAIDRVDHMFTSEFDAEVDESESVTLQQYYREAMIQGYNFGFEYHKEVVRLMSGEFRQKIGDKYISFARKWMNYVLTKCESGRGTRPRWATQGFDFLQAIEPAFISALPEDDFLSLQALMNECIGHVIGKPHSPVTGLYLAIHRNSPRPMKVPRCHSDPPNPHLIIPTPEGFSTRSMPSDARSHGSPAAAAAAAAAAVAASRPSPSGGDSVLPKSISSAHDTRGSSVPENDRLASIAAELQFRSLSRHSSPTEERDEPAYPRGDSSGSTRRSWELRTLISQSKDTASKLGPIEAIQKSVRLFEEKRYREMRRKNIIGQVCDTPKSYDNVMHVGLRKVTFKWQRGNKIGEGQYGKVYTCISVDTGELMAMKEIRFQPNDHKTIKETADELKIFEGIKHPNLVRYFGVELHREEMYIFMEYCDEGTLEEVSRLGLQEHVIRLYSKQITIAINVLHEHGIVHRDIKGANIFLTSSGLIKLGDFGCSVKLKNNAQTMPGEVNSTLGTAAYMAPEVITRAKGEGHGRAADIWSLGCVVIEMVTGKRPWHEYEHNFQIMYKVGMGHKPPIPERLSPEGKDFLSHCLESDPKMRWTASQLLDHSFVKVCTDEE
# Chain of UniProt Q8NE86 (Q8NE86 whole entry, looked up): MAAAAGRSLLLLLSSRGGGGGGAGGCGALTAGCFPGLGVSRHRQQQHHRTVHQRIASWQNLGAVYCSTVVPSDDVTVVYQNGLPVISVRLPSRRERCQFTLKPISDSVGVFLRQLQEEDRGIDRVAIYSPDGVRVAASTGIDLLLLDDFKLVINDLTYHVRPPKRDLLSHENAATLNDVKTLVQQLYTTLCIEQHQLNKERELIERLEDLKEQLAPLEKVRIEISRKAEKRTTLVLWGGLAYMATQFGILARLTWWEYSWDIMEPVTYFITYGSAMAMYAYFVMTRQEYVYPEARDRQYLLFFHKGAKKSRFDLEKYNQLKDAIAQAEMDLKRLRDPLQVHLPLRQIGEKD
# Chain of UniProt A1L0T0 (A1L0T0 whole entry, looked up): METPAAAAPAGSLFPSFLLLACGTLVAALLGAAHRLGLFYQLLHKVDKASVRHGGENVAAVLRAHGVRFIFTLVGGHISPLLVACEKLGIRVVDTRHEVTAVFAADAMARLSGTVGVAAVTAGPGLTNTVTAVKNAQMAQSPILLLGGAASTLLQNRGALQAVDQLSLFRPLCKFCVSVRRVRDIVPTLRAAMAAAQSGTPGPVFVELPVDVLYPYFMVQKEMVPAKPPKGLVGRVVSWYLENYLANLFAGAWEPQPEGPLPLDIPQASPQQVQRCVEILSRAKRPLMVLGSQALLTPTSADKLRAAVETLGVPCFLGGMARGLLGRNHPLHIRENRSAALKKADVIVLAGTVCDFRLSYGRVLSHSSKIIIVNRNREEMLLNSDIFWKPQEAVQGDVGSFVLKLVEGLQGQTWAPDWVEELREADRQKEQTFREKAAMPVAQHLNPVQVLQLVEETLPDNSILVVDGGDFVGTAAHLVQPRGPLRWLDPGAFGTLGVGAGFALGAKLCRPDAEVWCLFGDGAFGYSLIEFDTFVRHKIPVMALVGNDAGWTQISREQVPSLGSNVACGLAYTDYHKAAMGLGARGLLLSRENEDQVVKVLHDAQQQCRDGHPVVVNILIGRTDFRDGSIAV
Target,log2 fold change (erlotinib),log2 fold change [1],log2 fold change [2],log2 fold change [3],log2 fold change [4],log2 fold change [5],log2 fold change [6],log2 fold change [7],log2 fold change [8],log2 fold change [9],log2 fold change (IRAK-1-4 Inhibitor I),log2 fold change (ibrutinib),log2 fold change [10],log2 fold change (ralimetinib),log2 fold change [11],log2 fold change [12],log2 fold change [13],log2 fold change (pinometostat),log2 fold change [14],log2 fold change [15]
MCU (UniProt Q8NE86),0.007,0.042,0.083,0.008,0.027,0.013,0.001,0.014,0.004,0.013,0.06,-0.026,-0.036,-0.042,-0.108,-0.122,-0.026,0.03,0.025,0.017
KLHDC4 (UniProt Q8TBB5),-0.066,-0.075,-0.174,-0.013,0.077,-0.123,-0.081,0.07,-0.113,0.119,-0.008,-0.011,-0.008,0.062,0.002,0.065,0.017,0.199,-0.123,0.159
MED1 (UniProt Q15648),-0.022,-0.011,-0.118,-0.001,0.04,0.043,-0.03,-0.043,0.016,-0.025,-0.049,0.002,-0.28 (active),0.032,-0.008,-0.106,0.033,0.189,0.019,0.027
KIF2C (UniProt Q99661),0.036,0.09,0.036,0.021,0.01,-0.004,0.043,0.019,-0.031,-0.103,-0.111,-0.033,-0.058,0.028,-0.069,-0.065,0.035,0.031,-0.008,0.028
ILVBL (UniProt A1L0T0),0.027,0.092,-0.035,-0.02,0.178,-0.03,0.009,-0.026,0.014,0.095,0.073,0.048,-0.027,-0.075,-0.053,0.058,-0.018,0.066,-0.013,0.025
MAP3K4 isoform 2 (UniProt Q9Y6R4),-0.027,0.019,0.036,-0.023,0.039,-0.017,-0.023,-0.031,0.034,0.07,0.049,0,0.198,0.007,-0.014,-0.027,-0.023,0.014,-0.033,0.002
